From PubChem
DT40 TDP1 CPT: DT40-hTDP1 cell growth loss with CPT. chicken DT40 Tdp1-/-;hTDP1 cells + 20 nM CPT, ATP luminescence, 48 h. Potency, µM (doses to about 46.2 µM), for the others: at the highest dose activity change, negative = growth inhibition, usual class: inhibitors. 12% of 420,000 active. AID 686979; also: potency is read from the fitted curve at half-maximal effect; nearly all actives have a fitted effect of over 55% in size
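Chicken DT40 Tdp1-/- cells stably complemented with human TDP1 were seeded at 400 cells/well in medium containing 20 nM camptothecin, exposed to pin-transferred compounds, and grown at 37 °C for at least 48 hr. Viability was read as ATP luminescence.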
HT1080NT lethal: kills 2HG-producing HT-1080-NT fibrosarcoma cells; HT-1080-NT fibrosarcoma viability, CellTiter-Glo ATP luminescence, 48 h; Potency, µM (titrated, usually from 46.1 µM), for the others: at the top dose activity, negative = less viability, hits mostly cytotoxic; 1.6% of 360,000 active;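 also: NT is the 2HG producing partner of a matched IDH1 knockdown line; potency is read from the fitted curve at half-maximal effect; 0% = DMSO-treated cells and -100% = media-only wells without cells; nearly all actives have a fitted effect of over 55% in size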
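Viability by CellTiter-Glo luminescence after 48 h compound exposure at 37C of HT-1080-NT cells (750/well, RPMI, 5% FBS). % activity scaled between DMSO wells and medium-only wells, then curve-fitted and categorized by curve class.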
IL-1B inflam inh: blocks inflammasome-driven IL-1 beta release | activity change, % at 57.5 µM | THP-1 LPS/ATP IL-1B secretion, AlphaLISA, 16 h; hits give low values | 4.7% of 360,000 active; in the data active = activity change below about -50%; inconclusive = mostly about -30% to -49%
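THP-1 cells pretreated 1 hr with compounds (up to 57.5 uM final), then stimulated with LPS (250 ng/mL final) plus ATP (1.25 mM final); secreted IL-1B measured by AlphaLISA after 16 hr, decreased signal indicating inhibition.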
TDP1 cell noCPT: qHTS for Inhibitors of human tyrosyl-DNA phosphodiesterase 1 (TDP1): qHTS in cells in absence of CPT. Potency, µM (top dose mostly 46.2 µM), for inactives: at the top dose activity change, negative = growth inhibition, most hits filed as inhibitors. DT40 Tdp1-/- hTDP1 cells, no CPT, ATP luminescence, 48 h. 15% of 420,000 active; also: potency is read from the fitted curve at half-maximal effect; nearly all actives have a fitted effect of over 55% in size
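Chicken DT40 Tdp1-/- cells complemented with human TDP1, screened without camptothecin (DMSO vehicle only), 400 cells/well. Compounds pin-transferred, cells incubated at 37 °C for at least 48 hr. Growth read as ATP-dependent luminescence (CellTiter-Glo, 30 min at RT).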
uPA surface inh: blocks generation of uPA at the cell surface | cell surface uPA generation assay, qHTS | Potency, µM (titrated, usually from 38.3 µM), for inactives: at the top dose activity change, negative = inhibition, most hits filed as inhibitors | 0.31% of 330,000 active | AID 540303; active = well fitted inhibition curve with a large enough effect; inconclusive = small, poorly fitted or top-dose-only effect; inactive = no such curve, though single readings can be large or run the other way; tested in mouse RAW 264.7 cells; also: potency is read from the fitted curve at half-maximal effect; nearly all actives have a fitted effect of over 55% in size
HT1080 IDH1KD tx: toxicity to HT-1080 IDH1 knockdown cells (counter line); HT-1080 IDH1 knockdown viability, ATP luminescence, 48 h; Potency, µM (titrated, usually from 46.1 µM), without a hit: at the highest dose activity, negative = toxicity, usual class: cytotoxic; 2% of 360,000 active;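 also: potency is read from the fitted curve at half-maximal effect; 0% = DMSO wells and -100% = cell-free medium wells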
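After a 2 h attachment period, IDH1KD HT-1080 cells took pin-transferred compound for 48 h at 37 °C; ATP-based luminescence after 10 min room-temperature reagent incubation reported viability.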
* hit, by the source's call; ? = inconclusive; / = no result given; [ ] = another dose, or the depositor's remark. A selection: hits, their analogues and other compounds. The true share with any hit is near 19%. Unless noted, calls follow the shape of the dose curve; as a rule, active = well fitted curve in the direction sought with a large enough effect; inconclusive = small, poorly fitted or top-dose-only effect, or another doubt; inactive = no such curve, though single readings can be large; an effect the other way counts as inactive or inconclusive. Unless noted, % is scaled to controls: 0 for no effect and ±100 for the full control effect.

SMILES | DT40 TDP1 CPT | HT1080NT lethal | IL-1B inflam inh | TDP1 cell noCPT | uPA surface inh | HT1080 IDH1KD tx
COC(=O)c1ccc(CN2C(=O)NC(CC(C)C)C2=O)cc1 (stereo not drawn) | -6% | -4% | 29 | 10% | 1% | -3%
CC(C)n1ncc2c(C(=O)Nc3cccc(C#N)c3)cc(C3CC3)nc21 | ? | -24% | -58* | ? | -23% | ?
COc1ccc2cnn(-c3ccc(C)cc3)c(=O)c2c1OC | 15µM* | 8% | 16 | 21µM* | -7% | 13%[9.24 µM]
O=C(c1ccccc1)N1N=C(c2ccccc2)CC1c1ccccc1 (stereo not drawn) | 2% | -22% | -10 | ? | -6% | -11%
O=C(O)CSc1nnc(-c2ccncc2)n1Cc1ccccc1 | -15% | 22% | -8 | 1% | 0% | 23%
Cc1c(C(=O)N2CCC(C)CC2)oc2ccc3c(c12)C(O)CC1(CCCCC1)O3 (stereo not drawn) | 16µM* | ? | -21 | ? | ? | 9.2µM*
COc1ccc(S(=O)(=O)N2CCCCCC2)cc1C(=O)N(C)CC(=O)Nc1ccccc1Br | ? | -2% | -23 | 9.2µM* | -16% | -1%
Cc1cccc(CNc2nc(-c3ccc4c(c3)OCO4)nc3ccccc23)c1 | ? | / | / | 23µM* | / | /
CCOC(=O)c1c(CN2CCCCC2)n(C)c2cc(Br)c(O)cc12 | 2.3µM* | 0% | 11 | 9.2µM* | / | -6%
CCC(CC)C(=O)N(C)c1c(C)nc2c(OCc3ccc(Cl)cc3Cl)cccn12 | 4.6µM* | ? | ? | 3.7µM* | / | ?
COc1cccc(CNC(=O)c2ccc3c(c2)c(C)c(C)n3Cc2ccccc2)c1OC | 21µM* | / | / | 23µM* | / | /
CN(C)C(=O)CSc1nnc(-c2cccnc2)n1-c1ccccc1 | 0% | 8% | 10 | -4% | 3% | 3%
COc1ccc2[nH]c(=O)c(CN(Cc3ccco3)C(=O)c3ccccc3)cc2c1 | ? | ? | -17 | -13% | -3% | -23%
O=C(Nc1c(Cl)cccc1Cl)C1CCN(C(=O)c2cccs2)CC1 | -12% | 9% | -28 | -28% | 0% | 10%
O=C(Cn1cc(S(=O)(=O)Cc2cccc(Cl)c2)c2ccccc21)NCCc1ccccc1 | -11% | / | / | -1% | / | /
Cc1ncc2c(c1CNS(=O)(=O)N(C)C)CCN(C(=O)c1[nH]c3ccc(Cl)cc3c1C)C2 | -5%[9.04 µM] | / | / | ? | / | /
CON(C)C(=O)CC1(CN(Cc2ccccc2)C(=O)OC(C)(C)C)CCCCC1 | 18µM* | -14% | 15 | 18µM* | -4% | -24%
CCOc1cc(N2CCOCC2)c(OCC)cc1NC(=O)CN1C(=O)NC2(CCCCC2C)C1=O (stereo not drawn) | -6% | 4% | 3 | 6% | 23% | 4%
Cc1cc(/C([O-])=C(/C(=S)Nc2ccc(F)cc2)[n+]2ccccc2)c(C)n1-c1ccc(F)cc1 | / | 0% | 8 | / | / | -7%
COc1cccc(NC(=O)c2ccc3nc(C)sc3c2)c1 | 18µM* | 15% | -22 | ? | ? | 10%
COC(=O)c1cc(C(=O)N2CCOCC2)cc([N+](=O)[O-])c1 | -3% | 8% | 19 | 7% | -4% | 12%
COC(=O)C1C(C(=O)OC)C1(c1ccccc1)c1ccccc1 (stereo not drawn) | -9% | 1% | -6 | -22% | -4% | -7%
CC(=O)Cc1nsc(NC(=O)c2ccc(-c3cc(C(F)(F)F)ccc3Cl)o2)n1 | 21µM* | 11µM* | 16 | 13µM* | ? | 11µM*
COc1ccc(/C=c2/sc3n(c2=O)C(c2ccccc2OC)C2=C(N=3)c3ccccc3CC2)cc1O (stereo not drawn) | 29µM* | ? | -18 | 23µM* | -1% | 26µM*
Cc1cc(NC(=O)CCC(=O)N(CC(=O)NCC2CCCO2)c2ccc(C(C)C)cc2)no1 (stereo not drawn) | 4% | 0% | 12 | -9% | -5% | -1%
SMILES | DT40 TDP1 CPT | HT1080NT lethal | IL-1B inflam inh | TDP1 cell noCPT | uPA surface inh | HT1080 IDH1KD tx
O=C(CSc1nnnn1C1CC2C=CC1C2)Nc1ccc(C(=O)O)cc1 (stereo not drawn) | -15% | 0% | 5 | 0% | -8% | 2%
O=C(Nc1ccc2c(c1)[C@@H]1C[C@@H](CC(=O)N3CCOCC3)O[C@@H](CO)[C@@H]1O2)NC1CCCC1 | 5% | 6% | 28 | 3% | / | 7%
c1cc2c3c(cccc3c1)NC(c1ccc3c(c1)OCO3)N2 | 23µM* | -10% | 11 | ? | -8% | 1%
COc1ccc(CN(C)CC(=O)NC(=O)NCc2ccccc2)c(OC)c1 | ? | 0% | 3 | ? | 2% | -6%
Cc1ccc(CN2CC(C(=O)N(CC(C)C)c3c(N)n(Cc4ccccc4)c(=O)[nH]c3=O)CC2=O)cc1 (stereo not drawn) | -2% | -1% | -9 | 4% | -4% | 0%
COc1ccc(Oc2ncc3nc(CCc4ccccc4)c(=O)n(C[C@H]4CCCO4)c3n2)cc1 | ? | / | / | -12% | / | /
COC(=O)[C@@H](c1ccccc1)N(C)S(=O)(=O)c1cccc(S(=O)(=O)N(C)[C@@H](C(=O)OC)c2ccccc2)c1 | 5.8µM* | -6% | -11 | 3.7µM* | 7% | -3%
CCCCC(CC)CN=C(N)NC(N)=NCCCCCCN=C(N)NC(N)=NCC(CC)CCCC (stereo not drawn) | 13µM* | 7.3µM* | -104* | 9.2µM* | ? | 23µM*
Cc1cc(C)c(OCC(=O)N(Cc2cccc(F)c2)Cc2ccco2)c(C)c1 | 15µM* | / | / | 18µM* | / | /
CCOC(=O)C1C(=O)C(=O)N(C2CCCCC2)C1C(=O)OCC (stereo not drawn) | 26% | 12% | 7 | -1% | -1% | 19%
CCCOc1ccc2ccccc2c1/C=N/n1c(C)nnc1-n1nc(C)cc1C | 3.3µM* | ? | 12 | 3.3µM* | -19% | 4.1µM*
CC1CCC2=C1C[C@H](C(C)(C)O)CC[C@@H]2C (stereo partly drawn) | 12%[9.04 µM] | / | / | 9%[9.04 µM] | / | /
O=C(/C=C/c1c[nH]c2ccccc12)c1cccc2ccccc12 | 16µM* | ? | -108* | 12µM* | -7% | ?
